Test [1] is described as follows: inhibitors of TNFa-induced NFkB p65 translocation, primary screen, imaging, HUVEC, MLSMR starter and 10KST1 sets (AID 438;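 active = inhibition above 20% together with a positive visual image hit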;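 also: compound added about 3h40 before a 20 min TNFalpha stimulation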;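 as to inhibition: signal is the nuclear over cytoplasmic p65 intensity ratio per well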). The settings on record: HUVEC TNFa-induced p65 nuclear translocation; cell count: measured here: nuclei count (cytotoxicity indicator), at 2.08 µM; inhibition: at 2 µM, stronger effect = higher value, 0% TNFa-plus-vehicle, 100% no-TNFa wells.
A short description of test [2]: inhibitors of mutant huntingtin aggregation, primary screen, imaging, exon1htt(103Q)mCFP cells, high-content imaging (AID 483;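 active = visual image review flags a hit and inhibition of aggregation exceeds 20%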;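 also: compound exposure lasted 3 days before fixation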;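 as to nuclei count: percent of the per-plate median nuclei count of sample wells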). The settings on record: exon1htt(103Q)mCFP cell line, aggregate imaging, at 2 µM; inhibition of aggregation: stronger effect = higher value; nuclei count: measured here: cell count, toxicity.
Test [3] in a line: inhibitors of E-selectin induction by TNFa, primary screen, imaging, HUVEC, immunofluorescence, MLSMR starter and 10KST1 sets (AID 487).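 As to inhibition: signal is fraction of cell area covered by stained E-selectin grains.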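 As to nuclei count: 100% = median nuclei count of all wells on the same plate.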 The settings on record: HUVEC TNFalpha-induced E-selectin immunofluorescence imaging, at 2 µM; inhibition: stronger effect = higher value; nuclei count: measured here: cell number, toxicity.
Test [4] addresses Voltage-gated potassium channel subunit beta-2 (Rattus norvegicus) (UniProt P62483). The test is described as follows: KvBeta enzyme negative modulators, primary screen, biochemical, NADPH fluorescence (AID 622;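 active = fluorescence slope higher than the sample average by over 3 SD, cut at about -0.22 in these data, passing the limit was not always enough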;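 also: slope of raw intensity against log time taken from 70 to 1610 s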). The settings on record: recombinant KvBeta, 4-cyanobenzaldehyde reduction, at 10 µM, stronger effect = higher value.
For test [5] the target is unchanged. The test can be described thus: KvBeta positive modulators, primary screen, biochemical, NADPH fluorescence (AID 623;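 active = NADPH fluorescence slope more negative than the mean of all samples by about 3 SD, 99.7% confidence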;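 also: fluorescence intensity change per second fitted from 20 to 320 s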). The settings on record: Recombinant KvBeta, NADPH fluorescence decrease slope, 10 min; at 10 µM; stronger effect = lower value.
For test [6], the target named is Alpha-2C adrenergic receptor (Homo sapiens) (UniProt P18825). The test is described as follows: modulators of alpha2C/GIRK thallium flux, primary screen, cell-based, HEK293 alpha2C/GIRK1/2 (AID 624;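 active = fluorescence slope after compound addition differing from the mean of all screened samples at 99.7% confidence, in either direction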;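 also: slope of fluorescence ratio to pre-addition baseline per second over 15 to 24 s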). The settings on record: thallium flux BTC fluorescence, at 10 µM, actives lie on both sides.
Alpha-2C adrenergic receptor (Homo sapiens), sequence (P18825 whole entry, looked up): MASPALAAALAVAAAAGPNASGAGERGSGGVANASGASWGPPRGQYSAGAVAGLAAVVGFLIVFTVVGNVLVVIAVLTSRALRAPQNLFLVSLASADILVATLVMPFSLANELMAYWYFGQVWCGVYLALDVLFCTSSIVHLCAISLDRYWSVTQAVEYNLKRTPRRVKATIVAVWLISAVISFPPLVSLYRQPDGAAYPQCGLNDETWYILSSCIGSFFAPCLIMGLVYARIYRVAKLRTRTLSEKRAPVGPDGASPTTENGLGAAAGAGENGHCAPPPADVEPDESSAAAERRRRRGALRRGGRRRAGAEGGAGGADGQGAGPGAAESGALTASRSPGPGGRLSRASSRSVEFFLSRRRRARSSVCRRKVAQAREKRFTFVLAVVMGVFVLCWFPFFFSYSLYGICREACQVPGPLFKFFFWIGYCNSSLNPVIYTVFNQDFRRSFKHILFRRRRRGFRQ
A short description of test [7]: inhibitors of Sendai virus-induced IRF3 signaling, primary screen, TLR/RLR signaling modifier project, cell-based, Sendai virus stimulus, luciferase, 10K MLSCN set (AID 602276;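 active = inhibition at or above 50% at 10 µM; inactive = inhibition below 50%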;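 also: firefly luciferase from ISG56 promoter only with Renilla not read in this screen; 0% = Sendai virus plus DMSO and 100% = medium plus DMSO without virus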). The settings on record: HEK293 RL24 IRF3 luciferase reporter, at 10 µM, stronger effect = higher value.
The nature of test [8]: inhibitors of poly I:C-induced TLR3 signaling, primary screen, cell-based, poly I:C stimulus, luciferase, 10K MLSCN set (AID 602277;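 active = inhibition of the reporter signal at or above 50%; inactive = inhibition below 50%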). The settings on record: HEK293-TLR3 RL24 IRF3 luciferase reporter, at 10 µM, stronger effect = higher value.

Calls of active or inactive are those of the source.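 The calls were made as follows, unless noted: active = visually confirmed hit in the image check and inhibition above 20%; inconclusive = visually confirmed hit but inhibition not above 20%; inactive = no visual hit in the image check.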

Voltage-gated potassium channel subunit beta-2 (Rattus norvegicus), sequence (P62483 whole entry, looked up): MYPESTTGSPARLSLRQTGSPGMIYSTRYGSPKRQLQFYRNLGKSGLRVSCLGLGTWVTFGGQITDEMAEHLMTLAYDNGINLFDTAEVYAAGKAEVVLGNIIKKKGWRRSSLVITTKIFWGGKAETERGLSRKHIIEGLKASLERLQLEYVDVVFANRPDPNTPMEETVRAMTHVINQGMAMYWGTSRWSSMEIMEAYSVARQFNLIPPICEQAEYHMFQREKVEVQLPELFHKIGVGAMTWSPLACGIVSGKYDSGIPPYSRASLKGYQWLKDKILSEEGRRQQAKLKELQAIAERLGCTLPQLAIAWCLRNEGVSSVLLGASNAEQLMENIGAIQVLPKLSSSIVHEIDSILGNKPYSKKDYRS

`CCCC(c1nnnn1Cc1ccc(OC)cc1)N1CCN(c2ccccc2OC)CC1` (centres undefined): in test [1], the cell count turned out to be 257. The inhibition in test [1] was 12.3% (inactive); in test [3], -14.7% (inactive); in test [7] it was 10.6% (inactive); in test [8], 23.6% (inactive). For the same compound, in test [2], the inhibition of aggregation is -3.4% (inactive). Moreover, the nuclei count amounted to 101% in test [2] and 82.7% in test [3]. Moreover, the fluorescence slope in test [4] was -0.433 (inactive). In addition, the NADPH fluorescence slope in test [5] is -0.000141 (inactive). Further, the slope in test [6] is 0.00492 (inactive).
As to `O=S(=O)(c1cccc(-c2nnco2)c1)N1CCCC1`, the cell count in test [1] came to 453. For the same compound, the inhibition in test [1] was 0.5% (inactive); in test [3] it was 0.2% (inactive); in test [7], 8.27% (inactive); in test [8], 13.9% (inactive). The inhibition of aggregation in test [2] is -4.5% (inactive). The figures for the nuclei count in test [2] and in test [3] were 95.9% and 108%, respectively. Further, in test [4], the fluorescence slope was -0.519 (inactive). Besides, the NADPH fluorescence slope in test [5] was -4.3e-05 (inactive). Besides, in test [6], the slope is 0.00457 (inactive).
As to `Cc1ccc(Cn2c(CN3CCOCC3)nc3c2c(=O)n(C)c(=O)n3C)cc1`, the cell count in test [1] turned out to be 332. Further, the inhibition in test [1] is 19.7% (inactive); in test [3] it was -3.6% (inactive); in test [7], 2.2% (inactive); in test [8] it was 26.6% (inactive). For the same compound, the inhibition of aggregation in test [2] was 16.7% (inactive). Also, the nuclei count in test [2] and in test [3] was 104% each time. In test [4], the fluorescence slope is -0.48 (inactive). Also, the NADPH fluorescence slope in test [5] was -4.2e-05 (inactive). Further, the slope in test [6] is 0.00599 (inactive).
As to `O=C(Nc1cnn(Cc2ccc(Cl)cc2Cl)c1)c1noc2c1CCCC2`, the cell count in test [1] was 510. The inhibition in test [1] was -7.6% (inactive); in test [3], -22.8% (inactive); in test [7], -3.18% (inactive); in test [8], -25.5% (inactive). In test [2], the inhibition of aggregation is 33.3% (active). The nuclei count in test [2] is 57.6%; in test [3], 99.5%. For the same compound, the fluorescence slope in test [4] is -0.569 (inactive). Also, the NADPH fluorescence slope in test [5] was -2.6e-05 (inactive). Moreover, the slope in test [6] was 0.00522 (inactive).
As for `CSc1nc2ccc(Nc3nc(N4CCOCC4)nc(N4CCOCC4)n3)cc2s1`, the cell count in test [1] was found to be 391. Further, the inhibition in test [1] was 4.9% (inactive); in test [3], 17.6% (inactive); in test [7], -24.9% (inactive); in test [8] it was -49.5% (inactive). Moreover, in test [2], the inhibition of aggregation is 6.4% (inactive). Also, the nuclei count in test [2] was found to be 106%; in test [3], 110%. For the same compound, in test [4], the fluorescence slope was -0.354 (inactive). For the same compound, the NADPH fluorescence slope in test [5] is -2.2e-05 (inactive). In addition, in test [6], the slope was 0.00663 (inactive).
Turning to `COc1ccccc1N(CN1CCCC1=O)C(=O)c1c(F)cccc1Cl`, the cell count in test [1] was determined as 370. In addition, the inhibition is -0.3% (inactive) in test [1], -15.4% (inactive) in test [3], 12.3% (inactive) in test [7] and 4.03% (inactive) in test [8]. For the same compound, the inhibition of aggregation in test [2] is 9.3% (inactive). Also, the values for the nuclei count in test [2] and in test [3] were 84.8% and 91.8%, respectively. In addition, the fluorescence slope in test [4] was -0.477 (inactive). For the same compound, in test [5], the NADPH fluorescence slope is -3.8e-05 (inactive). Moreover, the slope in test [6] was 0.0058 (inactive).
For `COc1cc(C(=O)N2CCC(NC(=O)C(Cc3ccc(C)cc3)NC(C)=O)CC2)cc(OC)c1OC` (centres undefined), in test [1], the cell count was 666. Besides, the inhibition in test [1] is -6.1% (inactive); in test [3] it was 5.2% (inactive); in test [7], 1.73% (inactive); in test [8] it was 24.4% (inactive). In addition, the inhibition of aggregation in test [2] was 22.1% (inactive). In addition, the figures for the nuclei count in test [2] and in test [3] were 56.4% and 127%, respectively. Further, the fluorescence slope in test [4] was -0.478 (inactive). Besides, in test [5], the NADPH fluorescence slope was -4.4e-05 (inactive). In addition, in test [6], the slope is 0.00562 (inactive).
As for `CN(C1CCCCC1)S(=O)(=O)c1ccc(NC(=O)c2ccco2)cc1`, in test [1], the cell count came out at 301. Moreover, the inhibition in test [1] is 2.8% (inactive); in test [3], -28.1% (inactive); in test [7], 4.93% (inactive); in test [8], -6.73% (inactive). Besides, the inhibition of aggregation in test [2] is -6.6% (inactive). In addition, the nuclei count was found to be 106% in test [2] and 112% in test [3]. Also, the fluorescence slope in test [4] was -0.399 (inactive). In addition, the NADPH fluorescence slope in test [5] was -4.1e-05 (inactive). For the same compound, the slope in test [6] is 0.00468 (inactive).
Take `CC(CCC(=O)Nc1nncs1)C(=O)O` (centres undefined): the cell count in test [1] was determined as 527. In addition, the inhibition in test [1] is -0.8% (inactive); in test [3], -52.1% (inactive); in test [7], 9.72% (inactive); in test [8] it was 20.3% (inactive). For the same compound, in test [2], the inhibition of aggregation is 1.4% (inactive). Further, the nuclei count in test [2] came out at 97%; in test [3], 123%. Further, the fluorescence slope in test [4] was -0.535 (inactive). In test [5], the NADPH fluorescence slope was -5.2e-05 (inactive). The slope in test [6] was 0.00611 (inactive).
On to `COCCCN(C)C1CCN(C(=O)Nc2ccc(F)cc2)CC1`, for which the cell count in test [1] was 610. For the same compound, the inhibition in test [1] was -1.3% (inactive); in test [3], -49.7% (inactive); in test [7] it was 11% (inactive); in test [8], 36.9% (inactive). For the same compound, the inhibition of aggregation in test [2] is -8.7% (inactive). For the same compound, the nuclei count was 108% in test [2] and 102% in test [3]. Moreover, the fluorescence slope in test [4] is -0.582 (inactive). The NADPH fluorescence slope in test [5] was -1.9e-06 (inactive). Moreover, the slope in test [6] was 0.00654 (inactive).
Consider `CCOC(=O)Cn1c(=N)n(CCOc2cccc(C)c2)c2ccccc21`, for which, in test [1], the cell count worked out at 426. Also, the inhibition was -18.5% (inactive) in test [1], -112% (inactive) in test [3], 11.4% (inactive) in test [7] and 19.4% (inactive) in test [8]. In addition, in test [2], the inhibition of aggregation was 19.9% (inactive). Besides, the nuclei count in test [2] came to 108%; in test [3], 224%. Also, the fluorescence slope in test [4] was -0.322 (inactive). Also, in test [5], the NADPH fluorescence slope was 2e-05 (inactive). The slope in test [6] was 0.00636 (inactive).
For `COc1ccc(CC(NC(C)=O)C(=O)N2CCN(C(=O)N(C(C)C)C(C)C)CC2)cc1` (centres undefined), the cell count in test [1] worked out at 309. The inhibition is -4% (inactive) in test [1], -29.4% (inactive) in test [3], 4.31% (inactive) in test [7] and 3.57% (inactive) in test [8]. Moreover, in test [2], the inhibition of aggregation is -9.5% (inactive). Besides, the nuclei count turned out to be 91.9% in test [2] and 100% in test [3]. Moreover, the fluorescence slope in test [4] is -0.397 (inactive). The NADPH fluorescence slope in test [5] was -6.6e-05 (inactive). In test [6], the slope was 0.00701 (inactive).
As to `Cc1nc2sc(C(c3ccccc3)N3CCN(c4ccccc4F)CC3)c(O)n2n1` (centres undefined), the cell count in test [1] worked out at 305. In addition, the inhibition in test [1] was -1% (inactive); in test [3], 8.6% (inactive); in test [7], 5.03% (inactive); in test [8], 5.62% (inactive). Moreover, in test [2], the inhibition of aggregation was -6.7% (inactive). Besides, the nuclei count in test [2] was found to be 83.6%; in test [3] it was 91.8%. For the same compound, the fluorescence slope in test [4] is -0.437 (inactive). Also, the NADPH fluorescence slope in test [5] is 0.000106 (inactive). In addition, the slope in test [6] was 0.00618 (inactive).
As for `CCN(CC)CCN1C(=O)c2oc3ccc(F)cc3c(=O)c2C1c1ccncc1` (centres undefined), the cell count in test [1] was found to be 598. The inhibition was -12.9% (inactive) in test [1], -5.7% (inactive) in test [3], 15.9% (inactive) in test [7] and 44.8% (inactive) in test [8]. The inhibition of aggregation in test [2] was -2.9% (inactive). The nuclei count turned out to be 102% in test [2] and 111% in test [3]. Further, in test [4], the fluorescence slope was -0.536 (inactive). The NADPH fluorescence slope in test [5] was -4.3e-05 (inactive). The slope in test [6] is 0.00733 (inactive).

Values taken from PubChem BioAssay.
